High-throughput results from PubChem BioAssay.
Shown are actives, neighbours in structure and some others; about 7.3% of the full set was active somewhere.
FLuc counter: counter-screen for miR-21 project: firefly luciferase inhibitors or activators. P08659. purified FLuc, Km substrates, luminescence inhibition. Potency, µM (top dose mostly 57.5 µM), inactives show at the highest dose activity change, negative = inhibition, hits mostly inhibitors. 360,000 tested, 6.9% active;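 also: plate controls were vehicle for no effect and reference inhibitor for full effect; nearly all actives have a fitted effect of over 55% in size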
Target sequence (P08659 whole entry, looked up): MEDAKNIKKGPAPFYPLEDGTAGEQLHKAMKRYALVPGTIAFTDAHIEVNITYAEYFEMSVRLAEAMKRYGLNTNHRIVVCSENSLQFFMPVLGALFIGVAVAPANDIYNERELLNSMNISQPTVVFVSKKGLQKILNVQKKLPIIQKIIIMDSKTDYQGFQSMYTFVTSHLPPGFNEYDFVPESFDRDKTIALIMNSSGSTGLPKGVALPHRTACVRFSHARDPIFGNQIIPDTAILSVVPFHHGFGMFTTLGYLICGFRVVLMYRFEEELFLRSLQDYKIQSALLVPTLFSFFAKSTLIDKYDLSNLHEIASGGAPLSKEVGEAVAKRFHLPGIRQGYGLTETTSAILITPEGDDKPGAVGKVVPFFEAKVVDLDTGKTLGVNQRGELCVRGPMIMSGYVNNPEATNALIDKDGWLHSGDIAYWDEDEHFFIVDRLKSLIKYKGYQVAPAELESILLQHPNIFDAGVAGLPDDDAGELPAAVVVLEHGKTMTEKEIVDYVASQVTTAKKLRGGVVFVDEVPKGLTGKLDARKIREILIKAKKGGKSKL
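Purified P. pyralis luciferase, 10 nM final, with Km-level 10 uM D-luciferin and 10 uM ATP in 50 mM Tris acetate pH 7.5, 10 mM Mg acetate, 0.01% Tween-20, 0.05% BSA; 6-point qHTS titration about 60 µM downward; luminescence read.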
NPC1 prom act: NPC1 promoter activation | Huh7 NPC1 promoter luciferase reporter, 24 h | Potency, µM (doses to about 9.22 µM), for inactives: at the top dose activation, hits mostly activators | 320,000 tested, 2.4% active | AID 485313; also: % of control where 0% means no effect; nearly all actives have a fitted effect of over 60% in size
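Quantitative HTS used a cell-based reporter: Huh7 cells stably bearing the NPC1 promoter upstream of luciferase were treated with compounds for 24 h, and promoter activation was read as luminescence.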
ELG1 genotox: inducers of genotoxicity in HEK293T ELG1-luciferase cells; Potency, µM (series often up to 46 µM), inactives show top-dose activity change, positive = activation, usual class: activators; HEK293T ELG1-luciferase reporter, luminescence, 16 h; AID 504466; 330,000 tested, 1.3% active; also: % of control where 0% means no effect; nearly all actives have a fitted effect of over 60% in size
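Screening used a luciferase reporter fused to human ELG1 in HEK293T cells. Luminescence was read on a CCD plate imager after 16 hr exposure and 30 min ONE-Glo incubation.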
Rab9 promoter act: activates the Rab9 promoter | 320,000 tested, 2.8% active | Potency, µM (highest dose often 9.22 µM), for the others: top-dose activation, negative = inhibition, most hits filed as activators | Huh7 Rab9 promoter-luciferase reporter, luminescence, 24 h; also: % of control where 0% means no effect; nearly all actives have a fitted effect of over 60% in size
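Stable Rab9-luc Huh7, 1500 cells/well, 2 h settle; cmpd in DMSO, 24 h, 37 °C/5% CO2; luciferase reagent 10 min RT; luminescence.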
SMN2 splice enh: enhancers of SMN2 splice variant expression; HEK293 SMN2-luciferase splicing reporter, luminescence, 30-36 h; Potency, µM (highest dose often 46.1 µM), without a hit: at the highest dose activity change, positive = activation, hits mostly activators; 210,000 tested, 2.8% active; AID 1458; also: % of control where 0% means no effect; nearly all actives have a fitted effect of over 55% in size
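qHTS luciferase splicing reporter: luminescence rises when SMN2 exon 7 is included in transfected HEK293 cells. Compound exposure lasted 30-36 h at 37C, with 4.5 mM final sodium butyrate as control, followed by a ONE-Glo read.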
p53 reactivation: mutant p53 re-activation in reporter cells; H1299 p53-A138V BP100-luciferase reporter, luminescence, 24 h; Potency, µM (highest dose often 92.2 µM), for inactives: top-dose activity change, positive = activation, usual class: activators; 320,000 tested, 0.063% active; also: % of control where 0% means no effect; nearly all actives have a fitted effect of over 45% in size
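H1299 (p53-null), stable ts p53-A138V + BP100-Luc; 1000 cells/well, Opti-MEM/10% FBS; cpd 4 pt, 1:5; 24 h, 37 deg C, 5% CO2; detection reagent 10 min RT; luminescence.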
* = called active by the depositor; ? = inconclusive; / = no result given; [ ] = another dose, or the depositor's remark. Calls follow the shape of the dose curve; as a rule, active = well fitted curve in the direction sought with a large enough effect; inconclusive = small, poorly fitted or top-dose-only effect, or another doubt; inactive = no such curve, though single readings can be large; an effect the other way counts as inactive or inconclusive. Potency is read from the fitted curve at half-maximal effect.

SMILES	FLuc counter	NPC1 prom act	ELG1 genotox	Rab9 promoter act	SMN2 splice enh	p53 reactivation
CCN(CC)C(=O)c1c(NC(=O)c2cccc(C)c2)sc2c1CCC(C)C2 (centres undefined)	17µM*	/	/	/	-4%	/
CC1CCCCN1C(=O)c1ccc2c(c1)N(Cc1ccc(Cl)cc1)C(=O)c1ccccc1S2=O (centres undefined)	3%	/	/	/	-65%	/
CC(C)NC(=O)C1CCC(Cn2c(=O)c3sccc3n(CC(=O)NCc3ccccc3)c2=O)CC1 (centres undefined)	1%	/	/	/	/	/
COc1ccccc1N1CCN(C(=O)c2cnc(N3CCCCC3)c3ccccc23)CC1	-15%	/	/	/	/	/
COc1cc2c(C#N)c(N3CCN(c4ccccc4OC)CC3)nc(N)c2c(N)n1	24µM*	0%	-9%	-8%	-21%	-4%
C=CCn1c(NCc2ccccc2OC)nc2ccccc21	?	0%	5%	15%	/	/
O=C(c1ccco1)N1CCN(c2ccc(Cl)cc2)CC1	17µM*	?	?	?	11µM*	?
Cc1ccc(C(=O)Nc2cccc(-c3cnc4ccccc4n3)c2)cc1	?	1%	2%	1%	-4%	2%
COc1ccc(NC(=O)CSc2nc(-c3ccc(F)cc3)c3cccc(C)c3n2)cc1	-1%	/	/	/	-3%	/
Cc1nc2ccccn2c1/C(O)=C1\C(=O)C(=O)N(CCN2CCOCC2)C1c1cccs1 (centres undefined)	3%	-3%	1%	-5%	5%	-4%
COc1ccc(Nc2ncnc3sccc23)cc1	24µM*	?	14%	?	/	?
COc1ccccc1N1CCN(C(=O)COc2ccc(C)cc2Br)CC1	-2%	2%	2%	-1%	1%	-10%
Cc1cc(NC(=O)CSc2cn(CCNC(=O)c3ccc(Cl)cc3)c3ccccc23)no1	?	20%	-9%	10%	-92%	5%
CCNC(=S)Nc1ccc(N2CCCCC2)cc1	-14%	26%	15%	25%	18µM*	29%
Cc1ccc2nc(-c3ccc(NC(=O)c4ccccc4S(C)(=O)=O)cc3)sc2c1	21µM*	/	/	/	/	/
c1ccc2c(c1)oc1c(NCCCn3ccnc3)ncnc12	-7%	1%	3%	0%	3%	0%
CNC(=O)Nc1ccccc1F	-1%	0%	-5%	-5%	-1%	1%
Cc1cn(S(=O)(=O)c2ccc(F)c(Cl)c2)cn1	-13%	/	/	/	-2%	/
O=C(Nc1nc2ccccc2[nH]1)C12CC3CC(CC(C3)C1)C2	3.4µM*	2µM*	?	2.8µM*	14µM*	?
COc1ccc(NC(=O)C2CCN(C3=NS(=O)(=O)C(c4ccc(C)c(C)c4)=C3C)CC2)cc1OC	1%	/	/	/	/	/
O=C(N/N=C/c1ccccc1)c1sccc1OCc1ccc(F)cc1	19µM*	-2%	2%	0%	-17%	2%
C/C(=N\Nc1nccnc1Cl)c1ccc(O)c(C)c1	11µM*	?	?	?	/	17%
O=C1CC(/C=C/c2cccnc2)=Nc2ccccc2N1	-19%	17%	-8%	17%	-88%	-3%
COc1ccccc1N1CCN(CCCCNS(=O)(=O)c2cccc3c(N(C)C)cccc23)CC1	/	-32%[46.1 µM]	/	-36%[46.1 µM]	-34%	/
COc1ccc2c(c1)C(=O)[C@@H](OC(=O)NS(=O)(=O)c1ccc(F)cc1)[C@H](c1ccc(OC)c(Br)c1)O2	/	/	/	/	10%	/
SMILES	FLuc counter	NPC1 prom act	ELG1 genotox	Rab9 promoter act	SMN2 splice enh	p53 reactivation
CCc1ccc(CNC(=O)c2cnc3sc(N4CCCCC4)nn3c2=O)cc1	-6%	/	/	/	/	/
CCOC(=O)C(C)NC(=O)C1CCN(c2ncnc3c2nc2n3CCCCC2)CC1 (centres undefined)	1%	/	/	/	/	/
COc1cccc(C(=O)Nc2cc3c(cc2C(=O)c2ccc(C)cc2)OCCO3)c1	-7%	/	/	/	9%	/
Cn1ncc(Br)c1C(=O)Nc1c(F)c(F)cc(F)c1F	0%	-6%	17%	-5%	25µM*	19%
CC1(C)CCC(=O)N2CC[C@H]3C[C@H](OC(=O)Nc4ccc5c(c4)OCO5)C[C@@H]1[C@H]32	15µM*	4µM*	-5%	?	/	/
O=C(COc1cc(Cl)ccc1Cl)Nc1ccc2c(c1)CCC2	3%	16%	8%	17%	13%	-4%
O=C(Nc1ccccn1)c1cc2ccccc2o1	0.3µM*	?	?	0.56µM*	0.71µM*	-8%
Nc1ccc2c(c1)N=[N+]([O-])c1cc(N)ccc1C2	-1%	-12%	1%	-2%[1.84 µM]	/	-2%
CCOC(=O)Cn1nc(/C=C/c2ccc(C(C)C)cc2)ccc1=O	11µM*	22%	1%	13%	-11%	-1%
CCOC(=O)c1cc(C#N)c(Oc2ccccc2OC)nc1-c1ccccc1	0%	3%	-5%	-1%	-29%	-4%
CCOC(=O)Cc1c(C)nc2c(-c3cccc(Br)c3)c[nH]n2c1=O	21µM*	2%	-11%	1%	-88%	3%
O=C(/C=C/c1ccco1)Nc1cccnc1Cl	15µM*	4µM*	?	4µM*	/	19%
CCOc1ccc(-c2nc(CSCC(=O)N3CCN(c4cccc(OC)c4)CC3)c(C)o2)cc1	24µM*	2%	-9%	-8%	-97%	-3%
COc1cccc(COC(=O)Nc2ccccc2F)c1	11µM*	1.1µM*	4.1µM*	2µM*	/	?
COc1ccccc1C(=O)NCCC(=O)Nc1nc2ccccc2[nH]1	-14%	2%	23µM*	-2%	/	6%
Cc1ccc(N=C2C(=O)Nc3ccc(C)c(Br)c32)cc1	12µM*	2%	-3%	0%	/	4%
CCS(=O)(=O)N1CC(=O)N(c2ccc(Cl)cc2C)C(C)(C(=O)NC2CCCCCC2)C1 (centres undefined)	-5%	/	/	/	/	/
COc1ccc(COC(=O)N/C=C/c2ccco2)cc1	?	4%	3%	4%	17%	-5%
CCCN1C(=O)C(NC(=O)c2ccccc2OC)(C(F)(F)F)C(C(=O)OC)=C1C (centres undefined)	-3%	/	/	/	-15%	/
COCC[N+]1(C)CCCCC1	-2%	-4%	5%	2%	5%	2%
